“And” between values parts separate entries of the source, which are not always exact repeats. Equal entries are not always repeated. Compounds without any hit were thinned out: in the full panel of roughly 83,000, 20% have a hit.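 Compound tested at a single concentration for 48 hours in 96-well plates; a percent growth value below 10 was scored as active.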 Values without a mark were called inactive. The source made the active and inactive calls.

What all share (assay): NCI-60 one-dose screen, 48 h (100 = growth as untreated, 0 = no growth, -100 = all killed)
One test has as its system SK-MEL-2 melanoma. To be noted: 10 µM.
The subject of another test is EKVX NSCLC. To be noted: 10 µM.
The next test relates to SN12C renal. To be noted: 10 µM.
The next test concerns UO-31 renal. To be noted: 10 µM.
The subject of a further test is TK-10 renal. To be noted: 10 µM unless noted.
A further test has as its system ACHN renal. To be noted: 10 µM.
For the next test, the system named is CAKI-1 renal. To be noted: 10 µM.
In the next test the test system is A498 renal. To be noted: 10 µM.
A further test has as its system HL-60(TB) leukemia. To be noted: 10 µM.
The test system of the next test is CCRF-CEM leukemia. To be noted: 10 µM.

Regarding `C[C@]12CC[C@H]3[C@@H](CCC4=CC(=O)CC[C@@H]43)[C@@H]1CC[C@@H]2OC(=O)N(CCCl)N=O`, the growth is 27.4% in the test with SK-MEL-2 melanoma; 119% in the test with EKVX NSCLC; 23.2% in the test with SN12C renal; 40.8% in the test with UO-31 renal; 87.6% with TK-10 renal; 13% in the test with ACHN renal. For the same molecule, the growth in the test on CAKI-1 renal is 27.4%; in the test with A498 renal, 58%; with HL-60(TB) leukemia it was -22.6% (active); in the test with CCRF-CEM leukemia it was 11%.
As for `O=[N+]([O-])c1ccc(N2CCOCC2)c2c1no[n+]2[O-]`, the growth in the test on SK-MEL-2 melanoma is -4.77% (active); in the test on EKVX NSCLC it was 46.5%; in the test with SN12C renal, 16.8%; in the test with UO-31 renal, 8.16% (active); with TK-10 renal, -0.265% (active); with ACHN renal, 13.6%. Besides, the results for the growth in the test with CAKI-1 renal, in the test on A498 renal and with HL-60(TB) leukemia were 26.1%, -14.1% (active) and -16.7% (active), respectively.
For the molecule `CC(C)(C)OOC(=O)/C=C\C(=O)OOC(C)(C)C`, the growth with SK-MEL-2 melanoma is 103%; with EKVX NSCLC, 123%; in the test on SN12C renal, 97.3%; with UO-31 renal, 103%; with TK-10 renal, 101%; in the test with ACHN renal, 108%. Besides, the growth in the test on CAKI-1 renal was 127%; in the test with A498 renal, 109%; with HL-60(TB) leukemia, 74.6%; in the test with CCRF-CEM leukemia, 96.4%.
With `NC(Cc1ccccc1)c1ccccc1` (stereo not given), the growth with SK-MEL-2 melanoma is 99.8% and 101%; in the test on EKVX NSCLC, 103% and 112%; with SN12C renal, 102% and 101%; with UO-31 renal, 93.6% and 69.8%; in the test with TK-10 renal it was 101% and 103%; in the test on ACHN renal it was 105% and 101%. The growth in the test on CAKI-1 renal is 96.5% and 102%; with A498 renal it was 99.9%; with HL-60(TB) leukemia, 102% and 107%; in the test with CCRF-CEM leukemia it was 110% and 90%.
Turning to `Cn1c(O)c(N=O)c(=O)n(C)c1=O`, the growth with SK-MEL-2 melanoma was 108% and 109%; in the test on EKVX NSCLC it was 110% and 107%; in the test on SN12C renal it was 108% and 94.7%; with UO-31 renal, 89.1% and 85.7%; in the test with TK-10 renal it was 102% and 105%; in the test with ACHN renal, 110% and 105%. Besides, the growth in the test on CAKI-1 renal is 107% and 113%; with A498 renal it was 84.5% and 97%; in the test on HL-60(TB) leukemia, 96.6% and 101%; with CCRF-CEM leukemia it was 111% and 113%.
As to `CC12OOC(c3ccccc31)c1c2ccc2ccccc12` (stereo not given), the growth in the test with SK-MEL-2 melanoma was 71.7%; in the test on EKVX NSCLC, -51.5% (active); in the test with SN12C renal, 94.4%; in the test on UO-31 renal, -95.4% (active); with TK-10 renal, -42.6% (active); with ACHN renal, -100% (active). The growth is -56.1% (active) with CAKI-1 renal, -63.5% (active) in the test on HL-60(TB) leukemia and -41.8% (active) in the test on CCRF-CEM leukemia.
As to `COc1ccccc1[As]=[As]c1ccccc1OC` (stereo not given), the growth in the test with SK-MEL-2 melanoma was -86.9% (active); in the test on EKVX NSCLC it was -67.7% (active); with SN12C renal it was -83.3% (active); in the test with UO-31 renal, -93.1% (active); in the test with TK-10 renal, -95.8% (active); with ACHN renal, -96.9% (active). In addition, the growth in the test on CAKI-1 renal was -86.5% (active); in the test on HL-60(TB) leukemia it was -37.1% (active); with CCRF-CEM leukemia, 2.34% (active).
As to `COc1ccccc1/C=C/[N+](=O)[O-]`, the growth was 104% with SK-MEL-2 melanoma; 72.6% in the test on EKVX NSCLC; 83.2% with SN12C renal; 62% in the test with UO-31 renal; 72.9% in the test on TK-10 renal; 55.5% in the test on ACHN renal. The figures for the growth with CAKI-1 renal and in the test on HL-60(TB) leukemia were 70.9% and 6.74% (active), respectively.
Turning to `CN(CCCl)c1ccc(/C=C/C2=[N+](C)c3ccccc3C2(C)C)cc1`, the growth with SK-MEL-2 melanoma was 46%; with EKVX NSCLC it was 54.6%; in the test with SN12C renal it was 1.3% (active); in the test on UO-31 renal it was 87.3%; in the test on TK-10 renal, 54.7%; with ACHN renal it was 85.2%. The growth with CAKI-1 renal is 102%; in the test on HL-60(TB) leukemia, -29.5% (active).
Consider `COc1cc2c(cc1OC)C13CCN4CC5=CCOC6CC(=O)N2C1C6C5CC43` (stereo not given), for which the growth in the test on SK-MEL-2 melanoma was 116% and 77.5%; in the test on EKVX NSCLC, 105% and 114%; in the test with SN12C renal, 97.3% and 91.3%; in the test on UO-31 renal, 87.9% and 92.8%; in the test with TK-10 renal it was 112% and 138%; with ACHN renal, 99.6% and 107%. Besides, the growth is 103% and 104% in the test with CAKI-1 renal; 127% and 80.1% in the test on HL-60(TB) leukemia; 100% and 76.3% in the test on CCRF-CEM leukemia.
For `O=C(O)c1cc(Cc2ccc(O)c(C(=O)O)c2)ccc1O` (tested in a mixture with another compound), the growth was -53.3% (active) with SK-MEL-2 melanoma; 73.8% in the test on EKVX NSCLC; 87.1% in the test on SN12C renal; 42.6% with UO-31 renal; 93% with TK-10 renal; 77% in the test on ACHN renal. In addition, the growth is 58.4% with CAKI-1 renal, 21.3% in the test with HL-60(TB) leukemia and 0.136% (active) in the test with CCRF-CEM leukemia.
As for `CC[C@@H](C)[C@@H]1NC(=O)C(NC(=O)C(CC(C)C)N(C)C(=O)C2CCCN2C(=O)C(C)O)C(C)OC(=O)C(Cc2ccc(OC)cc2)N(C)C(=O)C2CCCN2C(=O)C(CC(C)C)NC(=O)C(C)C(=O)C(C(C)C)OC(=O)C[C@H]1O` (stereo not given in full), the growth in the test with SK-MEL-2 melanoma is -52.4% (active); in the test with EKVX NSCLC, -10.5% (active); in the test with SN12C renal, -14.5% (active); in the test on UO-31 renal, -33.2% (active); in the test on TK-10 renal, -15.3% (active); in the test with ACHN renal, -70.5% (active). In addition, the growth in the test on CAKI-1 renal is -6.01% (active); with HL-60(TB) leukemia it was -25.2% (active); in the test on CCRF-CEM leukemia, -20.7% (active).

Values taken from PubChem BioAssay (NCI).
